Sa ugtP lethal – kills S. aureus RN4220 lacking UgtP | AID 1259309 | 0.54% of 330,000 active | S. aureus RN4220 ugtP deletion, OD600 growth, 16 h | growth inhibition, % (no concentration beside the values); in the data active = growth inhibition above about 68%
PfHsp40 rescue – restores yeast growth despite PfHsp40 toxicity | S. cerevisiae expressing PfHsp40, growth rescue, ATP luminescence | growth rescue, % at 12.5 µM | 0.68% of 340,000 active | AID 504582; in the data active = growth rescue above about 28%, passing the limit was not always enough;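 note: yeast W303a lacking pdr1 and pdr3 grown in galactose medium; growth measured after three days at 30 °C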
RN4220 kill – S. aureus RN4220 growth inhibition. inhibition, % (concentration not given with the values). 0.33% of 330,000 active. AID 1259311. OD600, 16 h; in the data active = inhibition above about 85%
Mtb betalactam – beta-lactam sensitization of Mtb H37Rv. M. tuberculosis H37Rv growth with meropenem, percent inhibition. inhibition, % at 25 µM. 0.27% of 330,000 active. AID 434955; call rule not given here;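 note: growth measured after seven days incubation then overnight dye step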
Vc quorum ag – inducers of Vibrio cholerae quorum light production without autoinducers; 0.16% of 350,000 active; activation, % at 18.7 µM; AID 588436; V. cholerae BH1578 lux reporter, luminescence, 6 h; in the data active = activation mostly above about 9.7%, no sharp cut-off
Of the large screens only hits and unclear results are named; the others gave an inactive call. Most compounds without a hit are left out; they make up all but 1.2% or so of the library.

C=C(C)CSc1nc(N)cc(=O)[nH]1	Vc quorum ag 17 (no result: Sa ugtP lethal, RN4220 kill)
CCCn1c2ccccc2c2cc(C(=O)O)ccc21	PfHsp40 rescue 325 (no result: Sa ugtP lethal, RN4220 kill)
Cc1cccc(C)c1N1C(=O)C2ON(c3ccccc3)C(c3ccncc3)C2C1=O (stereo unspecified)	PfHsp40 rescue 254
C=CCNC(=S)N1CCN(c2cc3c(cc2F)c(=O)c(C(=O)O)cn3CC)CC1	Sa ugtP lethal 99, RN4220 kill 98
CCC(C)C1CN=C(N)N1CCc1cccc2ccccc12 (stereo unspecified)	none (no result: PfHsp40 rescue, Mtb betalactam, Vc quorum ag)
CCOC(=O)c1ccc(NC(=S)NNC(=O)c2cc(-c3cccnc3)nc3ccccc23)cc1	PfHsp40 rescue 154.4
COc1ccc2nc(NC(=S)N(C)C)sc2c1	PfHsp40 rescue 99
Cc1ccc(NC(=O)c2cc(N3C(=O)C=CC3=O)ccc2N2CCOCC2)cc1Cl	PfHsp40 rescue 36
CCCCCCCCCCSc1n[nH]c(N)n1	Sa ugtP lethal 84, PfHsp40 rescue 303
O=C(/C=C/c1ccccc1)NC(=S)Nc1ccccc1	PfHsp40 rescue 102
CCCCOc1ccc(C=CC(=O)OCC(=O)c2c(N)n(C)c(=O)n(C)c2=O)cc1OCC	none (no result: PfHsp40 rescue, Mtb betalactam, Vc quorum ag)
CC1CN(C(C)CO)C(=O)c2cc(NS(C)(=O)=O)ccc2OC1CN(C)C(=O)Nc1ccc(F)cc1 (stereo unspecified)	none (no result: PfHsp40 rescue, Mtb betalactam, Vc quorum ag)
O=c1c2ccccc2nc(-c2ccco2)n1N=Cc1ccco1	none (no result: PfHsp40 rescue, Mtb betalactam, Vc quorum ag)
CC(=O)NC(c1ccc(C)cc1)c1cc(Cl)c2cccnc2c1O (stereo unspecified)	none (no result: Sa ugtP lethal, RN4220 kill)
O=c1[nH]c2ccc(Br)cc2c(-c2ccccc2)c1N1CCOCC1	none
CCCN1CCC(=O)N(C(COc2ccccc2)Cc2ccccc2)CC1 (stereo unspecified)	none (no result: PfHsp40 rescue, Mtb betalactam, Vc quorum ag)
O=C(NN=Cc1cccc2ccccc12)C1CC1	none (no result: Mtb betalactam)
CCN(CC)CCNC(=O)c1ccc(NC(=O)Cc2ccsc2)cc1	none
O=C1CC2c3c(cccc3CN1Cc1ccccc1)CC(O)C2O (stereo unspecified)	none (no result: PfHsp40 rescue, Mtb betalactam, Vc quorum ag)
Cc1ccc(-c2csc(NC(=O)c3cccc(C)c3)c2C(=O)O)cc1	PfHsp40 rescue 60
CCCCCCCC[n+]1cccc2c3ccccc3ccc21	Sa ugtP lethal 101, RN4220 kill 100
Cc1ccccc1COc1ccc(C=NNC(=O)c2nnn(-c3nonc3N)c2CN2CCC(C)CC2)cc1	none (no result: PfHsp40 rescue, Mtb betalactam, Vc quorum ag)
C/C(C=NN1CCN(c2ccccn2)CC1)=C\c1ccccc1	none (no result: PfHsp40 rescue, Mtb betalactam, Vc quorum ag)
Cc1ccc(/C=C2\SC(=S)N(C(Cc3ccccc3)C(=O)O)C2=O)cc1 (stereo unspecified)	PfHsp40 rescue 161
C=CC1C(OC2OC(CO)C(O)C(O)C2O)OC=C2C(=O)OCC[C@]21O (stereo partly specified)	none (no result: PfHsp40 rescue, Mtb betalactam, Vc quorum ag)
CCC(=O)N1CCN(c2ccc(NC(=O)c3ccc4c(c3)OCO4)cc2)CC1	none
Cc1ccc2nc(NN=Cc3ccc([N+](=O)[O-])o3)nc(-c3ccccc3)c2c1	Sa ugtP lethal 100, RN4220 kill 99 (no result: PfHsp40 rescue, Mtb betalactam, Vc quorum ag)
Cc1nc2ccc(NC(=O)Cc3ccc4c(c3)OCCO4)cc2s1	PfHsp40 rescue 769
Cc1ccc(Nc2c(-c3ccccn3)nc3ccc(C)cn23)cc1	Sa ugtP lethal 95, RN4220 kill 100
O=C(/C=C/c1ccccc1Cl)c1ccccc(=O)c1O	PfHsp40 rescue 64
C[n+]1c2n(c3ccccc31)N=C(c1cc(C(C)(C)C)c(O)c(C(C)(C)C)c1)CS2	Sa ugtP lethal 98, PfHsp40 rescue inconclusive, RN4220 kill 99
COc1ccc(C2CC(=O)C=C(c3cccc(Br)c3)C2)cc1 (stereo unspecified)	none (no result: PfHsp40 rescue, Mtb betalactam, Vc quorum ag)
Oc1ccc(C=NNC(=S)NCCN2CCOCC2)c(O)c1	none (no result: PfHsp40 rescue, Mtb betalactam, Vc quorum ag)
CCCCc1ccc(NC(=O)CN(C)CC(=O)Nc2ccccc2Cl)cc1	PfHsp40 rescue 35.7
COc1ccc(OC)c(Nc2c3ccccc3nc3ccccc23)c1	none (no result: Sa ugtP lethal, RN4220 kill)
COc1ccc(C(C)=NNC(=O)CNC(=O)C(c2ccccc2)c2ccccc2)c(OC)c1	none (no result: PfHsp40 rescue, Mtb betalactam, Vc quorum ag)
CCCn1nnnc1NCc1cccc(OC)c1	none
O=[N+]([O-])c1ccc(NN=C(c2ccccc2)c2ccccc2)nc1	PfHsp40 rescue 55 (no result: Mtb betalactam)
CCOc1ccc(/C=C2\SC(=S)N(NS(=O)(=O)c3ccccc3)C2=O)cc1OC	PfHsp40 rescue 60
CCOC(=O)c1c(C)[nH]c(C)c1C(=O)COC(=O)c1cccc(S(=O)(=O)N(CC)CC)c1	none
O=C(Nc1ccc(NC(=O)c2cccs2)cc1)c1ccc2c(c1)OCCO2	none
CN[C@@H]1[C@H](O)[C@H](NC)[C@H]2O[C@@]3(O)C(=O)C[C@@H](C)O[C@H]3O[C@@H]2[C@H]1O	Mtb betalactam inconclusive, Vc quorum ag 72
CCCCC1CNC(=S)N1CCc1cccc(F)c1 (stereo unspecified)	none (no result: PfHsp40 rescue, Mtb betalactam, Vc quorum ag)
CN(C)c1ccc(/C=C/C(=O)c2c(O)c3ccccc3oc2=O)cc1	none
COc1ccc(-c2csc(NC(=O)c3ccccc3NS(=O)(=O)c3ccc(F)c(F)c3)n2)cc1	RN4220 kill 89
CCn1c(SCc2c(Cl)cccc2Cl)nnc1-c1nn(-c2ccccc2)ccc1=O	none
CCC(NC(=O)Nc1nnc(C(F)(F)F)s1)(C(F)(F)F)C(F)(F)F	Sa ugtP lethal 87.9
COC(=O)c1ccc(NC(C(=O)OC)C(C)C)c([N+](=O)[O-])c1 (stereo unspecified)	PfHsp40 rescue 50 (no result: Sa ugtP lethal, RN4220 kill)
CC(=O)Nc1ccc2nc(NC(=O)c3ccc([N+](=O)[O-])o3)sc2c1	Sa ugtP lethal 98.2
CCC1(CC)C(=O)NC(=Nc2cccc(C(F)(F)F)c2)NC1=O	PfHsp40 rescue 111
O=C(/C=C/c1ccc(Br)cc1)NC(=S)NNC(=O)c1ccco1	PfHsp40 rescue inconclusive
C[N+]1(C)CCC(OC(=O)[C@@](O)(c2ccccc2)C2CCCC2)C1 (stereo partly specified)	none (no result: PfHsp40 rescue, Mtb betalactam, Vc quorum ag)
COC(=O)C(O)(NC(=O)c1ccncc1)C(F)(F)F (stereo unspecified)	RN4220 kill 84
CCC(=O)N1CCN(c2ccc(Cl)cc2NC(=O)c2ccc([N+](=O)[O-])o2)CC1	PfHsp40 rescue 45.6
CCOC(=O)c1nn(-c2ccc(Cl)cc2)cc1O	none
Clc1ccc(C(Cn2ccnc2)OCc2csc3c(Cl)cccc23)c(Cl)c1 (stereo unspecified)	Sa ugtP lethal 96, PfHsp40 rescue 80, RN4220 kill 99
Cc1ccc(-n2c(C)cc(/C=N/Nc3ccc([N+](=O)[O-])cn3)c2C)cc1	none (no result: Sa ugtP lethal, RN4220 kill)
Fc1ccc(Nc2nnc(C(F)(F)F)s2)cc1Cl	PfHsp40 rescue 148.9
O=C1NC(=S)SC1=Cc1ccc(N(CCCl)CCCl)cc1	RN4220 kill 87 (no result: Mtb betalactam)
C[C@@H]1CN([C@H](C)CO)C(=O)c2cc(NC(=O)Nc3ccc(F)cc3)ccc2O[C@H]1CN(C)C(=O)Nc1ccc(C(F)(F)F)cc1	PfHsp40 rescue 47.5
CC(C)CC(=O)NC(=S)Nc1ccc(NC(=O)c2cccs2)cc1	Sa ugtP lethal 83
CC(=NNC(=O)Cc1cccn1C)c1ccc2ccccc2c1	none (no result: PfHsp40 rescue, Mtb betalactam, Vc quorum ag)
O=C1NC(=S)SC1=Cc1ccc(F)cc1	Sa ugtP lethal 92, RN4220 kill 90 (no result: Mtb betalactam)
Cn1c2ccccc2c2cc(C(=O)O)ccc21	PfHsp40 rescue 42
O=S(=O)(c1cccc(Cl)c1)N1CCN(S(=O)(=O)c2ccc3c(c2)OCCO3)CC1	PfHsp40 rescue 43

From PubChem BioAssay
